# Bioassay records from PubChem BioAssay.
# An excerpt weighted towards active compounds, which were near 7.4% of everything screened.
# FLuc modulator: qHTS profiling assay for firefly luciferase inhibitor/activator using purifed enzyme and Km concentrations of substrates (counterscreen for miR-21 project); purified FLuc, Km substrates, luminescence inhibition; Potency, µM (series often up to 57.5 µM), for the others: top-dose activity change, negative = inhibition, actives largely listed as inhibitors; hit rate 6.9% among 360,000;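 further: plate controls were vehicle for no effect and reference inhibitor for full effect; nearly all actives have a fitted effect of over 55% in size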
# Target sequence (P08659 whole entry, looked up): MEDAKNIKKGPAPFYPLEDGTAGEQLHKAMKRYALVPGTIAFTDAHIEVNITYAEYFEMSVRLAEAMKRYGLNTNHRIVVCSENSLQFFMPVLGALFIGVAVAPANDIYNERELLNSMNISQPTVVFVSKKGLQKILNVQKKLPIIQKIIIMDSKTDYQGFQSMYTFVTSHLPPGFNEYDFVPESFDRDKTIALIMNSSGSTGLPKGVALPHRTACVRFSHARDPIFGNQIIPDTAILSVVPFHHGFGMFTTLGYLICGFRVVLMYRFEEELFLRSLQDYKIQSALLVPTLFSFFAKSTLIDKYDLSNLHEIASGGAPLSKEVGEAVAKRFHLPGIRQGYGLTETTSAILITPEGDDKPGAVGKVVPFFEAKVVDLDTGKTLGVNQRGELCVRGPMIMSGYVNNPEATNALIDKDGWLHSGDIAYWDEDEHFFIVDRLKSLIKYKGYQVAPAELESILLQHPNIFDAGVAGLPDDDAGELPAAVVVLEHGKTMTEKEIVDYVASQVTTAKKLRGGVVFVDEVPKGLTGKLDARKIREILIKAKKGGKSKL
#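 Purified P. pyralis luciferase (10nM final) with 10uM D-luciferin and 10uM ATP (Km levels) in 50mM Tris acetate pH 7.5, 10mM Mg acetate, 0.01% Tween-20, 0.05% BSA; qHTS 6-point titration, ~60 µM downward; luminescence read.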
# Rab9 prom act: qHTS Assay for Rab9 Promoter Activators; AID 485297, 2010; hit rate 2.8% among 320,000; Huh7 Rab9 promoter-luciferase reporter, luminescence, 24 h; Potency, µM (highest dose often 9.22 µM), for the others: at the top dose activation, negative = inhibition, most hits filed as activators; further: % of control where 0% means no effect; nearly all actives have a fitted effect of over 60% in size
#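 Huh7 cells stably carrying Rab9 promoter–luciferase reporter, plated 1500 cells/well, compound added after 2 h and incubated 24 h at 37 °C; luciferase luminescence then read after 10 min with detection reagent.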
# NPC1 prom act: qHTS Assay for NPC1 Promoter Activators. Potency, µM (doses to about 9.22 µM), for the others: at the highest dose activation, most hits filed as activators. AID 485313, 2010. hit rate 2.4% among 320,000. Huh7 NPC1 promoter luciferase reporter, 24 h; further: % of control where 0% means no effect; nearly all actives have a fitted effect of over 60% in size
#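 Compounds in DMSO were transferred onto Huh7 NPC1-luciferase reporter cells pre-incubated 2 h; after 24 h at 37 °C, Amplite reagent was dispensed and luminescence recorded 10 min later.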
# KinaseGlo FLuc: Counterscreen for Luciferase (Kinase-Glo TM) Inhibition; Luciferin 4-monooxygenase (Photuris pensylvanica), Q27757; Kinase-Glo luciferase, ATP luminescence, 8 min; Potency, µM (highest dose often 38.3 µM), without a hit: top-dose activity change, negative = inhibition, hits mostly inhibitors; hit rate 0.28% among 200,000; further: on the % scale 0 is the no-effect control and ±100 the full control effect; nearly all actives have a fitted effect of over 60% in size
#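 Luminescence was the read-out, taken after 8-minute incubation at ambient temperature. Luciferase turned over luciferin with 10 uM ATP in imidazole pH 7.2 buffer containing KCl, MgCl2, Tween 20 and BSA.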
# ELG1 genotoxic: qHTS screen for small molecules that induce genotoxicity in human embryonic kidney (HEK293T) cells expressing luciferase-tagged ELG1; HEK293T ELG1-luciferase reporter, luminescence, 16 h; Potency, µM (titrated, usually from 46 µM), inactives show at the top dose activity change, positive = activation, usual class: activators; hit rate 1.3% among 330,000; AID 504466, 2011; further: % of control where 0% means no effect; nearly all actives have a fitted effect of over 60% in size
#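 Step 1: seed 2,000 HEK293T ELG1-luciferase cells per well. Step 2: add compound or DMSO, incubate 16 hr at 37 °C. Step 3: ONE-Glo, 30 min at room temperature, read luminescence.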
# SMN2 splice up: qHTS Assay for Enhancers of SMN2 Splice Variant Expression; Potency, µM (titrated, usually from 46.1 µM), for the others: top-dose activity change, positive = activation, hits mostly activators; hit rate 2.8% among 210,000; HEK293 SMN2-luciferase splicing reporter, luminescence, 30-36 h; AID 1458, 2008; further: % of control where 0% means no effect; nearly all actives have a fitted effect of over 55% in size
#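 HEK293 cells carry an SMN2 […]–luciferase reporter in which exon 7 inclusion puts luciferase in frame. Cells were plated 10-12 h before compound addition, then incubated 30-36 h at 37C. ONE-Glo luminescence was read; sodium butyrate at 4.5 mM final served as control.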
# Numbers without * were called inactive; u = inconclusive; x = not tested or not shown; [ ] = another dose, or the depositor's remark. The call rests on the fitted dose curve; in most records, active means well fitted curve in the direction sought with a large enough effect; inconclusive means small, poorly fitted or top-dose-only effect, or another doubt; inactive means no such curve, though single readings can be large; an effect the other way counts as inactive or inconclusive. Potency means the concentration at half of the fitted maximal effect.
SMILES,FLuc modulator,Rab9 prom act,NPC1 prom act,KinaseGlo FLuc,ELG1 genotoxic,SMN2 splice up
COc1cccc(NC(=O)Nc2ccc3c(c2)N(C)C(=O)CS3)c1,12µM*,-2.7%,0.1%,-2.2%,-11.7%,14.0%
COc1ccc(Cl)cc1Nc1nc(-c2cccnc2)cs1,u,-3.1%,0.5%,x,-0.1%,x
CN1CCC(CNC(=O)Nc2csc3ccccc23)CC1,-4.0%,0.7%,0.9%,x,3.7%,x
COC(=O)CS(=O)(=O)c1nc2ccccc2nc1N1CCCCC1,-1.8%,x,x,x,x,10.6%
Cc1cc(=O)oc2cc(NC(=O)c3ccccc3C(=O)O)ccc12,10.7µM*,-2.0%,2.1%,x,-2.6%,x
C/C(=N\NC(=O)c1nnn(-c2nonc2N)c1C(C)C)c1cc(C)sc1C,16.9µM*,-5.4%,-1.0%,x,-2.2%,x
COC(=O)c1ccc(CSC(=N)N)o1,-1.0%,10.7%,-1.1%,-3.8%,2.8%,x
O=C(Oc1ccc(-c2cn3c(n2)SCC3)cc1)c1ccccc1,u,0.7%,0.3%,-11.9%,18.4µM*,u
CC1CCc2c(sc(NC(=O)c3cc4nc(-c5ccc(Cl)cc5)cc(C(F)(F)F)n4n3)c2C#N)C1 (configuration not stated),2.5%,x,x,x,x,5.1%
Oc1[nH]c2ccccc2c1N=Nc1c(F)c(F)c(Cl)c(F)c1F,-3.1%,u,24.4%,x,3.8%,x
CNC(=O)COc1ccc(Nc2nnc(-c3ccc(C)c(S(=O)(=O)NC(C)(C)C)c3)c3ccccc23)cc1,15.1µM*,x,x,x,x,-33.0%
Cn1c(N)c(C(=O)COC(=O)CCOc2ccc(C(C)(C)C)cc2)c(=O)n(C)c1=O,21.3µM*,8.0%,-3.4%,-1.0%,3.9%,8.7%
Cc1nc(Nc2ccc(C(=O)O)cc2)sc1-c1ccccc1,0.169µM*,u,1.26µM*,1.4%,u,x
O=C(COC(=O)c1ccc(Br)cc1)NCCc1ccccc1,3.1%,1.4%,-0.4%,3.0%,-1.7%,5.6%
O=C(Nc1cccc([N+](=O)[O-])c1)c1ccc(CN2CCOCC2)cc1,16.9µM*,24.4%,21.5%,-2.0%,7.2%,x
Oc1ccc(C23CC4CC(CC(C4)C2)C3)cc1O,15.1µM*,4.9%,2.3%,x,2.2%,x
O=C(CCN1C(=O)/C(=C/c2ccccc2Cl)SC1=S)N1CCCC1,26.9µM*,-27.2%,-21.7%,x,-9.0%,x
Cc1nc2oc(C(=O)c3ccc(Br)cc3)c(N)c2c2c1COC(C)(C)C2,-4.0%,6.4%,-0.1%,x,1.4%,x
COc1cc(/C=N/NC(=O)c2cc(-c3ccccc3OC(C)C)nc3ccccc23)ccc1O,-3.4%,-0.2%,-1.1%,4.1%,-6.8%,u
Cc1cccn2cc(-c3cccc(NC(=O)C(C)C)c3)nc12,10.7µM*,x,x,x,x,u
COc1ccc(OC)c(NC(=O)c2cc3cccc(OC)c3oc2=O)c1,-0.8%,x,x,x,x,7.0%
O=C(OCC#CCSc1nnc(-c2cccc3ccccc23)s1)c1cccs1,3.6%,-2.5%,1.1%,x,x,x
O=C(NCCc1ccccc1)c1ccc2c(c1)OCCCO2,0.0601µM*,u,-37.0%,x,u,x
COc1ccccc1C(=O)Nc1nsc(-c2ccccc2)n1,4.26µM*,1.58µM*,u,x,u,x
Cc1c(Cl)cccc1NC(=O)c1cc(-c2ccccc2O)n[nH]1,21.3µM*,u,u,-0.1%,u,-0.2%
SMILES,FLuc modulator,Rab9 prom act,NPC1 prom act,KinaseGlo FLuc,ELG1 genotoxic,SMN2 splice up
Cc1cccc(NC(=O)c2cc(-c3cc(C)ccc3O)n[nH]2)c1,3.01µM*,u,1.12µM*,x,u,x
CN(C)c1ccc(NC(=O)Nc2csc3ccccc23)cc1,2.69µM*,u,29.7%,x,u,x
Cc1ccccc1OCC(=O)N/N=C1\CCOc2c(C)cccc21,2.9%,u,27.5%,-3.7%,6.2%,11.5%
Cc1cc(C)c2c(=O)n(CC(=O)Nc3cccc(F)c3)sc2n1,9.53µM*,-2.4%,-2.7%,x,2.8%,x
COc1ccc(Cn2c(C3CC3)nc3ccc(NC(C)=O)cc3c2=O)cc1,10.7µM*,1.58µM*,2.24µM*,-24.2%,u,11.2µM*
CCn1c(SCC(=O)N2CCCC2)nc2ccccc21,2.7%,0.8%,-6.2%,5.7%,-0.2%,1.7%
Cc1nn(-c2ccccc2)c(C)c1/C=N/NC(=O)c1cc(-c2ccc(Br)s2)[nH]n1,u,-15.0%,-19.8%,5.6%,-30.9%,-12.3%
CCOc1ccc(N(CC(=O)NCc2ccccc2C)S(C)(=O)=O)cc1,13.5µM*,u,3.16µM*,x,u,x
CC(=O)n1c2ccccc2c2nc3ccccc3nc21,u,2.82µM*,3.16µM*,x,u,x
COc1ccc2[nH]c(-c3ccccc3)cc(=O)c2c1,x,x,x,-14.6%[39.9 µM],x,x
COc1ccc(CCNC(=O)c2coc(=O)c(Br)c2)cc1,0.2%,8.9%,8.7%,x,18.3µM*,x
COCC(C)N=C1NN=C(c2ccc(NC(C)=O)cc2)CS1 (configuration not stated),u,u,26.0%,-1.2%,13.9%,u
Cc1ccc(CNC(=O)CCc2c(C)nc3nc(C)nn3c2C)cc1,-5.8%,x,x,x,x,4.8%
CC(C)(C)c1ccc(Oc2ccc(NC(=O)C3CC=CCC3C(=O)O)cc2)cc1 (configuration not stated),26.9µM*,-7.8%,2.3%,5.4%,-1.1%,15.8µM*
Cc1ccc(C(=O)CC2(O)C(=O)N(Cc3ccccc3)c3ccccc32)o1 (configuration not stated),7.3%,-1.9%,-2.3%,0.8%,-0.3%,11.2µM*
CC(=O)c1ccc(NC(=O)C2CCC(CNS(=O)(=O)c3cccs3)CC2)cc1 (configuration not stated),-4.6%,x,x,x,x,11.0%
Cc1ccc(C(=O)Nc2cc(C(C)C)c(O)c(C(C)C)c2)cc1,23.9µM*,-0.3%,1.1%,-0.8%,-6.9%,10.9%
Cc1ccc(-n2ccnc(NCCc3ccc(S(N)(=O)=O)cc3)c2=O)c(C)c1,3.5%,x,x,x,x,x
Cc1cc(NC(=O)c2c(F)cccc2Cl)no1,-13.2%,-1.1%,3.9%,3.6%,-1.5%,21.1%
Cc1cc(C)c(C#N)c(SCc2nnc(-c3ccccc3[N+](=O)[O-])o2)n1,21.3µM*,3.16µM*,1.41µM*,-5.4%,2.59µM*,1.12µM*
Cn1c(=O)c(=O)n(C)c2cc(S(=O)(=O)Nc3ccc(OC(F)(F)F)cc3)ccc21,1.1%,-1.3%,-3.7%,16.6%,-2.2%,-46.8%
Cn1c(-c2ccc(S(=O)(=O)N3CCCC3)cc2)csc1=Nc1ccc(Cl)c(Cl)c1,-0.6%,x,x,x,x,-10.6%
Cc1cccc(NC(=O)CSc2nnc(NC(=O)C3CCC3)s2)c1,-3.8%,0.6%,1.2%,x,-1.9%,x
